Compounds with a hit are over-represented: about 2.7% of the library has one in this group of screens.
KLK7 zymogen act = activators of human kallikrein-7 zymogen. purified proKLK7, EDANS-DABCYL substrate fluorescence; 100% is mature enzyme control, 0% vehicle. AID 652039. activation, % at 7 µM. P49862. hit rate 0.9% among 370,000;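 active = activation above the mean of all tested compounds plus 3 SD, computed per campaign excluding outliers beyond control limits, cut at about 13% in these data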
FAS-TE inh = FAS thioesterase (human) inhibition; P49327; recombinant FAS-TE, OMFH fluorogenic substrate, fluorescence endpoint; inhibition, % at 15 µM; hit rate 0.67% among 360,000; AID 602261;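 active = compounds whose normalised, plate-corrected inhibition of enzyme fluorescence in the single-dose primary screen is 50% or more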;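 note: 0% = DMSO with enzyme and 100% = substrate without enzyme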
Neddylation inh = blocks human cullin neddylation | calls only at 25 µM | TR-FRET cullin neddylation, biochemical | AID 651699 | hit rate 0.58% among 360,000; in the data active = inhibition above about 36%
PfGluPho inh = PfG6PD (Plasmodium falciparum) enzyme inhibition; hit rate 0.78% among 350,000; PfGluPho enzyme, NADPH resazurin-diaphorase fluorescence; inhibition, % at 20 µM; AID 504690;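 active = inhibition reaching at least a set limit at 20 µM in the primary screen, cut at about 59% in these data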;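 note: 0% = DMSO wells with substrate and 100% = DMSO wells lacking glucose-6-phosphate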
FAS-TE conf = confirmation of human fatty acid synthase thioesterase inhibitors. shares compounds with FAS-TE inh. recombinant FAS-TE, OMFH fluorogenic substrate, fluorescence. inhibition, % at 15 µM. hit rate 45% among 2,300. AID 624325;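 active = compounds inhibiting the enzyme by at least 50% at 15 µM in any one of the replicates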;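 note: 0% = enzyme with DMSO only and 100% = wells lacking enzyme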
* = called active by the depositor; i = inactive; nt = no result shown.

SMILES | KLK7 zymogen act | FAS-TE inh | Neddylation inh | PfGluPho inh | FAS-TE conf
Cc1ccccc1CNC(=O)c1ccc(Cl)c([N+](=O)[O-])c1 | 0 | 34 | i | 12 | nt
N#Cc1cc(-c2ccc(Cl)cc2)cn(Cc2c(Cl)cccc2Cl)c1=O | -1 | 62* | i | 2 | 27
CC(C)C[C@H]1C(=O)N2CCC[C@H]2[C@]2(O)O[C@](NC(=O)C3C=C4c5cccc6[nH]c(Br)c(c56)C[C@H]4N(C)C3)(C(C)C)C(=O)N12 (stereo not given in full) | 1 | 52* | i | 24 | 25
C/C(Cn1cnc([N+](=O)[O-])n1)=N\NC(=O)c1ccc(Br)cc1 | -1 | -5 | i | -5 | nt
C/C(Cn1cnc([N+](=O)[O-])n1)=N\NC(=O)c1cccnc1 | 0 | -4 | i | 2 | nt
COC(=O)[C@H]1C[C@@]2(c3ccccc3)c3ccccc3N[C@H]2N1 | 0 | nt | nt | nt | nt
COc1cc(/C=N/NC(=O)C(Cc2c[nH]c3ccccc23)NC(=O)OCc2ccccc2)cc([N+](=O)[O-])c1O (stereo not given) | 0 | 75* | i | 1 | 75*
O=C(Nc1ccc(S(=O)(=O)N2CCOCC2)cc1)c1cc([N+](=O)[O-])ccc1Cl | 0 | 65* | i | -9 | 42
COc1ccc(-n2c(SCc3ccc([N+](=O)[O-])cc3)nnc2-c2ccccc2)cc1 | 0 | 56* | i | 1 | 51*
COc1cccc(NC(=O)CN2C(=O)CSc3ccc(S(=O)(=O)N4CCCCC4)cc32)c1 | 0 | 53* | i | 0 | 66*
Cc1c(C)c2ccc(OCC(=O)N3CCN(c4ccccc4)CC3)cc2oc1=O | nt | 56* | i | 9 | 64*
O=C(NC1CCCCCCC1)c1cc([N+](=O)[O-])ccc1Cl | 0 | 66* | i | 0 | 65*
COc1ccc(/C=N/NC(=O)c2ccc(CN3c4cccc5cccc(c45)S3(=O)=O)cc2)cc1 | -27 | 79* | nt | -9 | 10
O=C1c2ccccc2C(=O)N1c1ccccc1 | 0 | -5 | i | 0 | nt
CCN(CC)S(=O)(=O)c1ccc(C(=O)NNc2nc(-c3ccccc3)c3cc(Br)ccc3n2)cc1 | 0 | 68* | i | -8 | 20
COC(=O)[C@]12C[C@H](CC(=O)N3CCSCC3)C(=O)N(Cc3cccc4ccccc34)C1=C[C@H](C1CCCC1)O[C@@H]2C | 1 | nt | nt | nt | nt
COc1cccc(CC(NC(C)=O)C(=O)NC2CCN(c3nc(C)cc(C)c3C#N)CC2)c1 (stereo not given) | 1 | -1 | i | 8 | nt
Cc1cc(-c2ccco2)n2c(nc3ccccc32)c1C#N | -2 | 2 | i | -23 | nt
CCCNC(=O)COC(=O)c1cc(C)nc2ccccc12 | -2 | -6 | i | -19 | nt
O=C(N/C(=C/C=C/c1ccccc1)C(=O)N1CCCCC1)c1ccc([N+](=O)[O-])cc1 | 0 | 92* | i | 15 | 94*
COC(=O)C1CN(CC(C)C)CCS(=O)(=O)N1Cc1ccc(Cl)cc1 (stereo not given) | 1 | nt | nt | nt | nt
O=C(Nc1cccc2ccccc12)OC[C@@H]1CSCCS(=O)(=O)N1 | 0 | nt | nt | nt | nt
CCN(CC)C(=O)Cn1nc(Cc2ccncc2)c2ccccc2c1=O | 0 | nt | nt | nt | nt
COc1ccc2oc(C(=O)N3CCN(S(=O)(=O)c4ccc(F)cc4)CC3)c(C)c2c1 | -1 | 16 | i | 12 | nt
O=C(Cn1nc2ccccc2n1)N/N=C/c1cc([N+](=O)[O-])ccc1O | 0 | 57* | i | -54 | 75*
Cc1cccc(-c2cccc3c4c([nH]c23)[C@@H]2C[C@H](N(C)C(=O)Nc3ccccc3C)[C@H]([C@H](C)O)C(=O)N2CC4)c1 | 0 | nt | nt | nt | nt
CCN1C(=O)[C@H]2[C@@H](c3ccc(C)cc3)N3C(=O)N(c4cccc(Cl)c4)C(=O)[C@@]3(Cc3ccc(Cl)cc3)[C@H]2C1=O | 0 | 86* | i | 20 | 53*

Source: PubChem BioAssay
